Laboratory results published in the supplement of paper PMC6555819.

Experiments:
Experiment in all cases: PBM binding z-score (relative to random genomic background probes); higher = stronger binding; sequences stand for … in GC…GCGATTGACAGCGTAGAATGAAGG
[1] = system: RARb homodimer (NR concentration 270 nM)
Procedure, shortened: (§1)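 For binding z-scores, the reference was random background probes on custom Agilent 4×180K protein-binding microarrays. These arrays were incubated 1 h with ligand-free nuclear receptor dimers in PBS pH 7.4, 2% milk, 0.02% Triton X-100, 1 mM DTT, 0.2 mg/mL BSA and 0.4 mg/ml salmon testes DNA. Fluorescence was scanned after antibody detection of each partner (one per run) and regression-normalized.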

[2] = system: RARg:RXRa (NR concentration 270 nM, RXRa partner concentration 90 nM)
Procedure, shortened: as §1

[3] = system: RARg homodimer (NR concentration 270 nM)
Procedure, shortened: as §1

[4] = system: RXRa DBDmut IVT, anti-RXR (DBD mutation: RXRa K156A/R161A, NR concentration 90 nM)
Procedure, shortened: as §1

[5] = system: RXRa homodimer (NR concentration 180 nM)
Procedure, shortened: as §1

[6] = system: THRa:RXRa (NR concentration 90 nM, RXRa partner concentration 90 nM)
Procedure, shortened: as §1

[7] = system: THRa homodimer (NR concentration 90 nM)
Procedure, shortened: as §1

[8] = system: VDR homodimer (NR concentration 270 nM)
Procedure, shortened: as §1

Sequence | PBM binding z-score [1] | PBM binding z-score [2] | PBM binding z-score [3] | PBM binding z-score [4] | PBM binding z-score [5] | PBM binding z-score [6] | PBM binding z-score [7] | PBM binding z-score [8]
CGTCCAAGGTCATAGGAGGTCAGCGAAGACAGAT | 5.65 | 7.17 | 7.58 | 4.05 | 7.72 | 5.52 | 3.42 | 4.37
CCGACTGGGGCAGAAGGTTACCATAAGCCAGCCC | 1.53 | 1.14 | 0.806 | -0.593 | 1.04 | 0.31 | -0.571 | 0.083
ACTAGCAGGCCAAGTTTCGGTCACTCAAACAAAG | 1.95 | 1.68 | 1.53 | 0.194 | -0.395 | 0.604 | 0.212 | -0.0934
TCATATAGGTAAATGCTAGGTGAAACTCCGATCT | 0.638 | 0.657 | 0.3 | 1.3 | 0.917 | 1.65 | 0.67 | 0.32
AGAATGAGGTTATACGTAGATCAGGGATGAAAGT | 1.04 | 1.74 | 1.27 | 1.92 | 2.47 | 2.23 | 0.607 | 0.865
TCATATAGGTAAATGCTAGGTAAAAGTCCGATCT | 0.193 | 0.567 | 0.36 | 1.76 | 0.806 | 0.9 | 0.258 | 0.409
CGAACTAGGTCATCCAGGACAATGAATACATTGA | 2.68 | 3.81 | 4.59 | 2.36 | 2.73 | 3.81 | 2.22 | 2.27
TCTAGTTGGTCACGGAGGTCAGACACGACGGGTA | 3.9 | 3.72 | 3.75 | 1 | 3.4 | 2.79 | 1.39 | 1.56
CGTCAAAGTTCAACTAAGGTAACGAAAAGCACGC | 4.12 | 5.98 | 6.71 | 4.46 | 4.91 | 5.09 | 1.67 | 3.6
CCTACTGGGCCACGAAAGCTCATTGATTCAGTGA | -0.538 | -0.286 | 0.00415 | -0.605 | -0.6 | -0.523 | -0.958 | -0.935
TATAGTTGGTCAAAGGTCACACACTCGAAATGCG | 5.04 | 7.01 | 6.33 | 0.941 | 8.14 | 4.24 | 1.79 | 2.12
TATACAGGGTCAATGGCCAGAGTACGAATGTCGA | 3.21 | 5 | 4.73 | 2.43 | 5.41 | 3.22 | 0.631 | 2.79
ACTATTAGTTGACTTAGGGCAAGCGATACGACGC | 0.617 | 0.671 | 0.684 | 0.657 | 0.682 | 0.91 | -0.0225 | 0.0582
CGTCCAAGGTCAATGCTAGGTCGGTGAAAGCATT | 4.24 | 6.11 | 6.15 | 3.31 | 4.83 | 3.79 | 1.98 | 2.04
GCTAGTTGGTCAGTAAAAGGTCACACACCGGTCG | 5.15 | 5.32 | 4.87 | 0.715 | 5.2 | 3.52 | 2.08 | 1.99
TCATATAGGTAAACGGTGAAAGTCGGTGTGGTAA | 0.301 | 0.178 | -0.128 | 1.47 | 0.601 | 0.081 | 0.00294 | -0.132
TCTCGGAGGACACGAAGGACAGAGCTTTCCAGAG | 0.867 | 0.776 | 1.75 | 0.518 | 0.243 | 1.48 | 0.544 | 0.139
TTACCAAGGTGAAGGTCGTTGATCCCTCTGTAGA | 1.7 | 1.29 | 1.32 | 0.0227 | 1.7 | 2.34 | 1.1 | 1.15
CAAACTAGGTCACCTGAAGGTCAAAGTCCGCATG | 5.57 | 8.05 | 7.61 | 2.29 | 6.63 | 4.16 | 2.96 | 3.86

Sequence | PBM binding z-score [1] | PBM binding z-score [2] | PBM binding z-score [3] | PBM binding z-score [4] | PBM binding z-score [5] | PBM binding z-score [6] | PBM binding z-score [7] | PBM binding z-score [8]
CGTCCAAGGTCAAAGGACAGTGAAGAGATGACGG | 4.02 | 5.79 | 6.52 | 3.52 | 5.67 | 3.76 | 1.95 | 2.37
CCGACTGGGGCAGAAAGGTTGCCATACCATCCGG | 0.631 | 0.253 | 0.175 | -1.11 | 0.422 | -0.0628 | -0.642 | -0.404
CTCGAAAGGTCGGTTGAGGTGAGAATACGGATAA | 2.21 | 3 | 3.18 | 0.839 | 2.33 | 4.84 | 1.13 | 0.742
ATCTCTAGGTAAAGATAGTTCAGTGAGTGCAAAT | 1.5 | 0.634 | 0.838 | 0.341 | 0.157 | 1.1 | 0.522 | 4.13
CCTACTGGGCCACGGAAGGTCATTGATTCAGTGA | 3.78 | 2.93 | 2.38 | -0.515 | 2.57 | 3.67 | 0.727 | 1.2
CGTCAAAGTTCAACTAAGGTAACGCAAAGCACGC | 4.28 | 5.94 | 6.37 | 4.62 | 4.92 | 5.48 | 2.13 | 3.54
CCTGCTAGGTCAATGTTCAGCTAAAGCAGCTCGC | 2.69 | 3.48 | 4.07 | 1.93 | 1.91 | 2.34 | 0.628 | 0.0912
TCTTGTAGATCAACAGGAGGTAAAGAAAGATCGA | -0.473 | 0.0301 | -0.00391 | 0.122 | 0.423 | 0.237 | -0.482 | -0.385
TCCAGTAGGTTAGGGGCATTCAGAATGGCGTCGA | 0.983 | 0.561 | 0.313 | 1.16 | 1.06 | 0.915 | 0.179 | 0.877
CCGGGTAGGTTATGGGGCATTCAGGCAACGGTGA | 1.1 | 0.906 | 0.708 | -1.46 | 0.781 | 0.806 | 0.313 | 0.138
ACTTACGGGTCAACGAGGTTACAGCACGCGTATA | 3.89 | 6.06 | 5.3 | 2.37 | 6.55 | 4.46 | 1.51 | 3.71
CCTCGGAGGGCAACAGGAGGTCAGAGCTGCCAGA | 3.73 | 5.71 | 4.23 | 0.315 | 3.16 | 3.26 | 0.313 | 1.22
GATACAGGGTCAAGGCCACAGTACGCGTATTGAT | 3.85 | 5.44 | 5.11 | 2.15 | 5.9 | 3.69 | 1.85 | 1.84
CGAACTAGGTCATCCATGACAGTGAATACATTGA | 2.92 | 4 | 4.72 | 2.04 | 2.97 | 2.84 | 0.683 | 1.17
CATCCAAGGTCAGAGAGGTCAGTGAATGCCGAGT | 5.53 | 6.35 | 7.37 | 3.51 | 6.54 | 4.43 | 2.83 | 6.11
ATCGAAAGGTCGAGGTGATTATAGAGAAAGGGAA | 2.72 | 4.24 | 4.23 | 0.927 | 4.29 | 2.54 | 0.338 | 0.821
GCTGCTAGGTTAGGTTGGTCAGCTAACGGGTACG | 0.8 | 0.0162 | 0.355 | 0.0127 | -0.131 | 0.0584 | -0.34 | 0.253
ACAGACAGGTGAGTGAAGGTAACTCGGCTGGACG | 0.0831 | 0.0852 | 0.044 | -0.351 | 0.256 | 1.38 | -0.708 | -0.648
CAAACTAGGTCAAGATGTCAAAGTCCGCTTCCCG | 3.53 | 4.72 | 5.27 | 1.76 | 3.43 | 2.86 | 1.04 | 0.881

Sequence | PBM binding z-score [1] | PBM binding z-score [2] | PBM binding z-score [3] | PBM binding z-score [4] | PBM binding z-score [5] | PBM binding z-score [6] | PBM binding z-score [7] | PBM binding z-score [8]
TCTTGTAGATGAAAGGTTAAGAAAGCCGAAGCCT | 1.17 | 1.2 | 0.987 | 1.1 | 2.39 | 0.806 | -0.431 | -0.24
ATGTCTAGGTAAAGTTCAGTGAAAGATCGATAGA | 2.59 | 2.12 | 2.62 | 1.25 | 1.5 | 1.17 | 0.000451 | 2.39
ACTAGCAGGCCAAGGGTCACTTAAGATTAGTCCG | 3.52 | 4.12 | 4.04 | 0.5 | 3.87 | 2.96 | 0.297 | 0.981
GCACCAAGGTGAATAGGTCGTTGATGAGTAGGCG | 1.77 | 2.42 | 1.1 | 0.00127 | 1.77 | 1.63 | 0.229 | -0.0787
TGAATGACGTTATAAGATCAGGGAACGTTGCAAA | -0.513 | 0.43 | 0.292 | -0.941 | 0.24 | -0.021 | -0.323 | -0.203
TCTTGTAGATCAAAAGGAGGTTAAGAAAGATCGA | 0.201 | 0.79 | 0.0979 | 0.622 | 1.17 | 1.09 | -0.613 | 0.16
TCATATAGGTAATACAGGTAAAAGTCGGCATCTA | -0.0506 | 0.506 | 0.536 | 1.9 | 1.21 | 0.497 | 0.159 | 0.0521
TCCGACAGGTGAAGGTAACTCAGGTACGCAGTCG | 0.334 | 0.325 | 0.374 | 0.258 | 0.788 | 1.3 | -0.0593 | 0.0508
TTACCAAGGTGAAGGGTCGTTGATGCACGCCTTG | 1.79 | 2.19 | 1.14 | 0.00143 | 3.13 | 2.35 | 0.598 | 1.16
TCTAGTTGATCACGGAGGTCACACACGACGGGTA | 3.89 | 4.17 | 3.92 | 0.917 | 4.56 | 3.52 | 2.48 | 2.18
ATCGAAAGGTCGTGAGTTGAGTATACAGAAAGGC | 2.4 | 4.08 | 3.7 | 1.49 | 4.88 | 2.32 | 0.26 | 1.49
CCTGCTAGGTCCATGGTCAGCTAAAGCAGCTCGC | 0.248 | -0.442 | -0.195 | 1.19 | -0.603 | -0.287 | -0.629 | 0.0229
TCTCGTAGATCAAGCAGGTTAAGAAAGCCTGAGT | -0.357 | -0.372 | -0.369 | 0.598 | -0.0292 | 0.103 | -0.615 | -0.12
CGTCCAAGGTCAAGGGTCAGTGAAGAGATGACGG | 5.05 | 7.4 | 7.41 | 3.29 | 8.75 | 4.58 | 2.82 | 3.3
ATTTACGGGTCAACGAGGTTATAGCACGCGTATA | 3.79 | 6.1 | 5.62 | 2.5 | 6.99 | 4.19 | 1.43 | 4.5
TCAATGAGGTTAAAGATCAGGGAACGTGGCGTCG | 0.614 | 2.41 | 1.32 | 1.88 | 4.18 | 2.42 | 0.288 | 0.855
AGTACAGGGTCATCGTAGGCCAGAGTACGCACAG | 3.81 | 5.65 | 5.22 | 3.47 | 6.42 | 4.59 | 1.57 | 3.92
GCTGCTAGGTCAACTGATGGTCAGCTGAAGCTCG | 3.56 | 5.1 | 5.51 | 1.55 | 2.82 | 3.12 | 1.05 | -0.0434
